TEAD-YAP inh: TEAD-YAP interaction inhibition. HEK-TIYL cells, TEAD-Gal4/YAP UAS-luciferase luminescence. inhibition, % at 9.12 µM. hit rate 1.4% among 640,000. AID 1259422; in the data active = inhibition above about 32%;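 note: 0% = median of test compound wells and 100% = reference inhibitor wells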
GPR151 ag: human GPR151 activation | Q8TDV0 | PathHunter beta-arrestin GPR151 cells, luminescence | activation, % at 11.2 µM | hit rate 1% among 650,000 | AID 1508602; in the data active = activation above about 4.9%;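 note: 0% = median of compound wells and 100% = cells with positive control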
MITF inh: inhibitors of human MITF. O75030. AlphaScreen MITF homodimerization, bead proximity signal. inhibition, % at 2.6 µM. hit rate 0.91% among 650,000. AID 1259374; in the data active = inhibition above about 50%;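 note: 0% = vehicle wells with protein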
FBW7 activator: activators of human E3 ligase FBW7 | Q969H0 | AlphaScreen FBW7–phospho-cyclin E peptide binding, activator screen | normalized activity (activation), % at 26.1 µM | hit rate 0.13% among 650,000; in the data active = normalized activity above about 1.9%;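 note: purified mutant Fbw7 with reduced substrate affinity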
Target sequence (Q969H0 whole entry, looked up): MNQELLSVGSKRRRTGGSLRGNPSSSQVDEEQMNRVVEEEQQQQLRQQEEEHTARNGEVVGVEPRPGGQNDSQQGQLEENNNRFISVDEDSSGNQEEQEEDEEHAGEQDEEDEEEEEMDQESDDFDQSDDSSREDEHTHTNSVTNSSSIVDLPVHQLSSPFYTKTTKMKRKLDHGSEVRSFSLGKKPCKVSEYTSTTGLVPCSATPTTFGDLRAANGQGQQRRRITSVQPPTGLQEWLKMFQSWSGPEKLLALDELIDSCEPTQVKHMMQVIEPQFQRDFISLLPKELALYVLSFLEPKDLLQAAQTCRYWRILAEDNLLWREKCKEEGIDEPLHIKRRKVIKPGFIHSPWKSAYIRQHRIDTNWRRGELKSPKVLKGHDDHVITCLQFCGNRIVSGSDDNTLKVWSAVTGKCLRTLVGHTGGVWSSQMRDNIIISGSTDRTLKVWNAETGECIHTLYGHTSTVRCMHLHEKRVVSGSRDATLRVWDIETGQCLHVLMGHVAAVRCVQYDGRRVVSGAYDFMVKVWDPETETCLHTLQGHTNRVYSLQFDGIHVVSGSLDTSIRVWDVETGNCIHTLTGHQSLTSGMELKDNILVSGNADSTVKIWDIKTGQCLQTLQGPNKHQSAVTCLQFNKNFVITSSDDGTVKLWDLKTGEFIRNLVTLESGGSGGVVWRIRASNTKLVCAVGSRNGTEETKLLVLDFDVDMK
GPR151 confirm: human GPR151 activation, confirmation screen | shares compounds with GPR151 ag | GPR151 PathHunter beta-arrestin cells, luminescence, 90 min; % of EA-reagent control over plate median | activation, % at 11.2 µM | 6,700 tested, under 10 active;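 active = mean percent activation across replicates above the confirmation screen cutoff of 4.91%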
GPR119 ag: counter-screen for GPR151 activators: effect on human GPR119. shares compounds with GPR151 ag. hit rate 0.3% among 6,700. activation, % at 11.2 µM. GPR119 PathHunter beta-arrestin cells, luminescence, 90 min; 0 = compound-well median, 100 = enzyme-acceptor control. AID 1508611;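 active = mean percent activation in the counterscreen above 29.09%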;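 note: counterscreen on off-target GPR119 to flag nonselective hits from the GPR151 activator screen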
* marks the source's active call; other numbers are inactive results; x = not tested or not shown; ! = not active in a repeat. Compounds with a hit are over-represented: about 3.5% of the library has one in this group of screens.

SMILES	TEAD-YAP inh	GPR151 ag	MITF inh	FBW7 activator	GPR151 confirm	GPR119 ag
CCOc1ccc(NC(=O)Cn2c(-n3nc(C)cc3C)nc(C)cc2=O)cc1	13.6	9.1*	10.3	0.2	0.8	6.7
CC(C)n1cnc2c(NCCO)nc(Nc3ccc(-n4ccnc4)cc3)nc21	-0.8	5.4*	7.5	0.0	-1.5	-10.4
COc1cc(OC)cc(C(=O)NNC(=O)NC2CCCCC2)c1	0.7	7.3*	10.4	0.0	-0.3	-4.1
FC(F)(F)c1ccc(Cn2cnc3c(Nc4ccc5c(c4)OCO5)nc(NCc4cccnc4)nc32)cc1	-10.6	0.4	6.9	-0.1	x	x
CCOc1ccc(C2NC(=S)NC(C)=C2C(=O)OC(C)C)cc1OCC (configuration not stated)	-10.4	-0.9	13.1	-0.1	x	x
CC1=C(C(=O)NCCc2ccc(S(N)(=O)=O)cc2)C2(CCCCC2)OC1=O	-3.2	1.4	-7.9	-0.2	x	x
O=C(NCCCO)C(=O)NCC1OCCCN1S(=O)(=O)c1ccc(Cl)cc1 (configuration not stated)	-9.3	9.5*	-3.3	-0.2	0.0	-5.9
O=C(NCCCO)c1ccc(/C=N/O)nc1	3.1	-0.4	18.7	0.1	x	x
O=C(O)C1CC=C(Cl)CC1C(=O)Nc1ccn[nH]1 (configuration not stated)	6.3	10.0*	-6.4	-0.3	0.4	0.2
Cc1cccc(CN2CCC(N3CCC[C@H]3CO)CCC2=O)c1 (some centres not stated)	5.3	10.9*	-1.9	0.0	0.4	-7.0
C/C(=C\c1ccccc1)CN1CCC(C(=O)NC(C)C)CC1	10.4	5.1*	44.0	0.1	-0.8	-5.3
O=C(CN1CCCCC1)N/N=C/c1ccccc1O	13.3	5.8*	49.4	-0.3	1.1	11.5
C=C1C(C(=O)N2CCOCC2)C1C(=O)N1CCOCC1 (configuration not stated)	-6.9	5.4*	12.5	-0.1	-0.2	7.2
Nc1ccc(S(=O)(=O)NNC(=O)C(=O)NNc2ccccn2)cc1	-3.8	-0.6	44.5	-0.2	x	x
O=C(Nc1nnc(CSCc2ccccc2)s1)c1ccco1	-19.0	0.2	4.6	-0.3	x	x
Cc1cc(Br)ccc1N1C(N)=C(C#N)C(c2ccc3c(c2)OCO3)C2=C1CC(C)(C)CC2=O (configuration not stated)	-6.0	0.3	10.1	0.3	x	x
CCC(C)c1ccccc1OCCN1CCNCC1 (configuration not stated)	-6.2	-0.9	40.4	-0.1	x	x
CSc1nc(N)nc(SCC(=O)Nc2nc(C)cs2)c1C#N	-50.4	-0.2	2.5	-0.1	x	x
O=C1NCN(c2ccccc2)C12CCN(CCCC(c1ccc(F)cc1)c1ccc(F)cc1)CC2	4.0	7.2*!	19.0	-0.1	-0.8	-11.6
Cc1cc(C)nc(/N=C(\N)Nc2ccccc2)n1	-1.2	-1.0	3.3	-0.1	x	x
COC(=O)c1cc([N+](=O)[O-])c(C(=O)OC)cc1Oc1ccc(Cl)cc1	-14.7	6.4*	5.0	-0.4	-0.4	-9.5
Cc1c(C(=O)NCCC2=CCCCC2)sc2ncnc(N(C)c3ccccc3)c12	0.6	1.3	-0.6	0.0	x	x
NS(=O)(=O)c1ccc(CCNC(=O)c2cc(-c3ccccc3)nc3ccccc23)cc1	3.2	6.2*	-15.6	-0.2	0.9	2.4
CC1=C(C(=O)OCc2ccccc2)C(c2cccc(Cl)c2)NC(=O)N1 (configuration not stated)	-21.8	5.0*	-10.4	-0.1	0.9	-3.1
Nc1nonc1-n1nnc(C(=O)N/N=C/c2ccco2)c1CN1CCc2ccccc21	-6.9	11.3*	-4.5	-0.1	0.1	1.8
SMILES	TEAD-YAP inh	GPR151 ag	MITF inh	FBW7 activator	GPR151 confirm	GPR119 ag
CCn1c(C(=O)O)c(CNC2CCCC2)c2ccc(C)cc21	-1.7	8.4*	5.7	0.4	-0.4	3.8
CCC(C)NCCOc1ccc([N+](=O)[O-])cc1 (configuration not stated)	5.1	6.6*	-13.7	0.1	0.4	6.3
CCN(c1ccccc1C)S(=O)(=O)c1nnc(NC(=O)c2ccc(F)cc2)s1	6.8	10.2*	6.2	0.1	-0.2	-5.7
COc1ccc2oc(=O)c(C(=O)Oc3ccccc3Cl)cc2c1	-4.9	1.2	10.2	-0.1	x	x
O=C(Nc1ccc(N2CCC(NCCc3cccnc3)CC2)cc1)c1ccccc1F	-24.5	-1.9	9.4	0.1	x	x
O=C(Nc1ccccc1)NC1c2ccccc2Oc2ccccc21	-14.1	6.6*	2.1	-0.1	-0.1	-2.0
Cc1cc(C)n(-c2ccc(C(=O)OCC(=O)Nc3sc4c(c3C(N)=O)CCC4)cc2)n1	-4.0	2.3	-3.8	0.1	x	x
c1ccc(N2CCN(c3nnc(SCc4ccccn4)s3)CC2)cc1	-39.6	5.4*	-3.0	0.1	-0.7	-8.9
CC(C)c1ccc(-c2csc(NC(=O)c3cc(Cl)cc(Cl)c3)n2)cc1	-0.1	-1.1	-9.2	0.0	x	x
COc1ccc(S(=O)(=O)Nc2cccc(N(C)S(C)(=O)=O)c2)cc1OC	0.9	7.8*	-2.7	0.0	0.0	0.9
COc1ccc(Cl)cc1N1C(=O)C2CC(C)=C(C)CC2C1=O (configuration not stated)	14.9	6.8*	-5.3	-0.1	-0.4	-5.8
COc1ccc(NCCC(=O)c2ccc([N+](=O)[O-])cc2)c(OC)c1	8.8	5.2*	2.8	0.2	-0.7	-10.4
CC(C)[C@@H](CO)Nc1ccnc2c(-c3ccoc3)cnn12	-3.3	0.2	-3.2	0.1	x	x
CCC(CO)Nc1ccc2ncc(-c3cccc(N(C)C)c3)n2n1 (configuration not stated)	5.3	6.4*	-18.1	-0.2	-0.3	-4.4
COCCCNc1nc2nonc2nc1N1CCN2CCCC2C1 (configuration not stated)	1.1	-0.5	-7.5	0.0	x	x
O=[N+]([O-])c1ccccc1S(=O)(=O)N1CCN(Cc2ccsc2)CC1	4.7	0.1	39.8	-0.2	x	x
Nc1ncnc(Nc2ccc(F)c(F)c2)c1[N+](=O)[O-]	5.0	-0.2	6.3	0.2	x	x
O=C(c1ccc(Cl)cc1)c1cc(NC(=O)c2cc(Br)cc(Br)c2O)ccc1Cl	6.8	8.2*	2.8	0.2	0.8	-3.3
Cc1ccc(NS(=O)(=O)c2ccc(NC=O)cc2)cc1C	15.0	5.8*	4.5	0.5	0.0	-2.5
O=C(Nc1ccc(Br)cn1)c1ccc(N2CCCCC2)c([N+](=O)[O-])c1	-59.1	6.5*	-3.9	-0.1	2.5	8.6

Assay outcomes (PubChem BioAssay)
